Source: PubChem
LANA-H2B inh: blocks KSHV LANA binding to histone H2A/H2B; 320,000 tested, 0.6% active; Q9QR71; inhibition, % (no concentration beside the values); AID 2629; cell-free LANA-H2A/H2B peptide, fluorescence polarization; in the data active = inhibition mostly above about 10%, no sharp cut-off; inactive = mostly below about 6.7%
HDAC3 inhib: blocks human histone deacetylase 3; recombinant HDAC3, fluorogenic peptide/trypsin coupled, fluorescence; inhibition, % at 8.3 µM; 320,000 tested, 0.15% active; AID 2718; in the data active = inhibition above about 26%, passing the limit was not always enough; inconclusive = no clear call, values can overlap the other calls
Fh CTSL1 inh: blocks F. hepatica cathepsin L1 in PFM18AAP counter-screen; recombinant F. hepatica cathepsin L1, Z-Leu-Arg-MCA fluorescence; inhibition, % at 5.96 µM; 300,000 tested, 0.49% active;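 active = inhibition above the mean of all tested compounds plus 3 SD, set per screening campaign, cut at about 17% in these data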;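 also: 0% = plate median of test compound wells and 100% = 1 µM Z-Phe-Ala-diazomethylketone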
m5-HT2A agonist: activates the mouse 5-HT2A serotonin receptor. P35363. CHO-K1 mHTR2A beta-arrestin complementation, luminescence; percent of 30 µM serotonin response. activation, % at 7.6 µM. 360,000 tested, 0.66% active. AID 624169;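 active = activation above a run cutoff, the mean activation of all tested compounds plus 3 SD, cut at about 14% in these data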;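 also: 0% = plate median of compound wells and 100% = 30 µM serotonin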
MOR ag counter: OPRM1 agonism in mouse HTR2A counterscreen; shares compounds with m5-HT2A agonist; U2OS OPRM1 beta-arrestin PathHunter, luminescence; DMSO 0%, DAMGO 9.3 µM 100%; activation, % at 9.3 µM; 2,300 tested, 5.3% active; AID 624380;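 active = mean activation above the mean of DMSO-only wells plus 3 SD, cut at about 0.5% in these data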
Target sequence (P35372 whole entry, looked up): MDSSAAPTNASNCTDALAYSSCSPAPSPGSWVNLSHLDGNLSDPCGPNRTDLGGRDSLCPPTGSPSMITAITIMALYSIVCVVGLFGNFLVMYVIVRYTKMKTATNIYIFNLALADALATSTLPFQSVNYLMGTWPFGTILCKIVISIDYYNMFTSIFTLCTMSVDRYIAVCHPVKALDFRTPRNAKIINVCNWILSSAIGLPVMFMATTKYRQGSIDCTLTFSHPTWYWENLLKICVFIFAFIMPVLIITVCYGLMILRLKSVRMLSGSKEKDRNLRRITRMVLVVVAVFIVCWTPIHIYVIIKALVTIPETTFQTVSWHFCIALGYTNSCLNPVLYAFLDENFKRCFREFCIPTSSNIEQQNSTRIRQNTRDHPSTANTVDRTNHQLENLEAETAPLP
m5-HT2A ag conf: mouse HTR2A agonism confirmed; shares compounds with m5-HT2A agonist; 2,300 tested, 19% active; AID 624381; CHO-K1 PathHunter beta-arrestin recruitment, luminescence; DMSO 0%, 30 µM serotonin 100%; activation, % at 7.6 µM;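 active = mean activation across triplicates above the hit threshold derived in the original primary screen, cut at about 15% in these data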
The depositor's hits bear a star; ? = inconclusive; nt = not tested or not shown. Rows were chosen to be rich in hits. Some 1.7% of all compounds tested hit in one or more screens of this group.

SMILES	LANA-H2B inh	HDAC3 inhib	Fh CTSL1 inh	m5-HT2A agonist	MOR ag counter	m5-HT2A ag conf
COc1ccc(CC(=O)OCC(=O)Nc2ncc(Cl)c(C)c2Cl)cc1	nt	nt	nt	15*	0	-3
CSc1ccc(NC(=O)N2CCN(c3nc4ccccc4s3)CC2)cc1	-3	4	1	18*	0.5*	1
CCCCCc1cc(=O)oc2c(C(CCN3CCN(c4ccccc4)CC3)c3ccc4c(c3)OCO4)c(OC)cc(OC)c12 (configuration not stated)	1	-6	33*	22*	-1	49*
COc1cccc(C(=O)Nc2nc(-c3ccc4c(c3)OCO4)cs2)c1	16	2	-3	16*	-1	-6
CCN(CC)S(=O)(=O)c1ccc(N2CCOCC2)c(NC(=O)COc2ccc(C#N)cc2)c1	nt	nt	-5	1	nt	nt
COc1ccc(S(=O)(=O)NCc2nc3nc(C)cc(C)n3n2)cc1OC	0	-2	-2	-4	nt	nt
COc1ccc(Cl)cc1S(=O)(=O)N1CCN=C1C	0	1	2	24*	0	-1
Nc1ccc2nc(-c3ccccc3)[nH]c2c1	-12	-54	5	15*	0	-5
CCOC(=O)C(=CNc1ccc2c(c1)CCN2C(C)=O)C(=O)OCC	2	6	2	19*	0	8
COc1ccc(C(=O)NCCn2cc(SCC(N)=O)c3ccccc32)cc1	0	-11	7	16*	-1	-6
Cc1c(S(=O)(=O)Nc2cccc3ccccc23)c(=O)n(C)c(=O)n1C	1	-2	-2	-1	nt	nt
Cc1[nH]c(=O)nc(SCc2ccc(Cl)c(Cl)c2)c1C#N	1	-4	3	15*	0.8*	2
O=C(COc1ccccc1)NCc1n[nH]c(=S)n1-c1ccccc1	1	-3	2	16*	0	1
COc1ccc(C(CNC(=O)COc2ccccc2C)N2CCCCC2)cc1 (configuration not stated)	nt	2	nt	3	nt	nt
CCNC(=O)C1(C)CCN(C(=O)c2cccs2)C1 (configuration not stated)	nt	nt	nt	3	nt	nt
Cc1ccccc1CN1CCN(C(=O)c2ccco2)CC1	5	-3	-1	25*	0	85*
Cc1ccc(NC(=O)c2ccccc2SCC(=O)N2CCCC2)cc1S(=O)(=O)N(C)C	2	-1	-3	-3	nt	nt
CC1CCN(C(=O)N[C@@H](Cc2ccccc2)C(=O)O)CC1	0	3	-2	-1	nt	nt
CCOc1ccccc1N(CC(=O)Nc1ccccc1Br)S(=O)(=O)c1ccccc1	nt	nt	nt	3	nt	nt
Cc1noc(C)c1COc1ccccc1C(=O)NCCc1ccc(F)cc1	nt	nt	nt	-4	nt	nt
CN1CCN(c2nc(-c3ccccc3)ncc2S(=O)(=O)c2ccccc2)CC1	5	4	0	38*	0	29*
COc1ccc(-n2ccnc(SCC(=O)NC3CCCC3)c2=O)cc1OC	nt	nt	-1	3	nt	nt
COc1ccc(C(CNC(=O)c2ccccc2C)N2CCCC2)cc1 (configuration not stated)	1	2	0	31*	-1	-1
Cc1cc(/C=C2/C(=N)N3C(=NC2=O)SN=C3S(C)(=O)=O)c(C)n1-c1ccccc1F	7	12	1	1	nt	nt
O=C(Cn1cccc1C(=O)c1ccccc1)NCc1ccccc1Cl	0	9	-3	5	nt	nt
SMILES	LANA-H2B inh	HDAC3 inhib	Fh CTSL1 inh	m5-HT2A agonist	MOR ag counter	m5-HT2A ag conf
O=C(Nc1nnc(C2CC2)s1)c1cc(S(=O)(=O)N2CCCCC2)ccc1N1CCOCC1	-6	nt	-4	24*	-1	-3
CCCCNc1c(-c2cc3ccccc3o2)nc2nc(C)cc(C)n12	nt	nt	nt	18*	0.8*	5
CCc1nc2c3cnn(-c4cc(Cl)ccc4C)c3ncn2n1	3	-2	-3	16*	-1	-3
CN(C(=O)Cn1nc(C(=O)O)c2ccccc2c1=O)C1(C#N)CCCCC1	-5	-3	nt	19*	0	9
C=C(C)COc1ccc(-c2nc(N)ncc2Oc2ccc(OC)cc2)c(O)c1	-3	9	-1	4	nt	nt
O=[N+]([O-])c1ccc(CS(=O)(=O)c2ncn[nH]2)cc1	-1	0	-2	-2	nt	nt
O=C(NC1CCCN(CCc2ccccc2)C1)c1c(F)cccc1F (configuration not stated)	0	-12	1	5	nt	nt
Cc1cc(C(=O)N2CCN(c3ccc(F)cc3)CC2)on1	0	-9	2	-2	nt	nt
COc1ccc(CCNC(=O)CC(C)S(=O)(=O)c2ccc3c(c2)NC(=O)CO3)cc1OC (configuration not stated)	-6	2	-1	15*	0	-4
OCC[C@@H]1C[C@H](O)[C@@H](O)[C@@]2(Cc3ccccc3CO2)O1	0	6	3	2	nt	nt
Cc1cc(CNC(=O)COc2ccccc2)c2ccccc2n1	nt	nt	nt	16*	0	-4
CC1Sc2ccc(S(=O)(=O)CCC(=O)NC3CCCCC3C)cc2NC1=O (configuration not stated)	-2	0	-2	4	nt	nt
O=C(NNC(=S)NCc1ccco1)c1ccc(Cl)s1	-8	-5	0	1	nt	nt
COc1cccc(N2CCN(Cc3nc(N)nc(N4CCCc5ccccc54)n3)CC2)c1	3	-4	-2	17*	0	42*
COC(=O)c1c(-c2ccsc2)sc2ccc(-c3cc(OC)c(OC)c(OC)c3)cc12	2	7	nt	1	nt	nt
O=C(Nc1ccc(Cl)c(S(=O)(=O)N2CCOCC2)c1)c1ccc(Cl)nc1	nt	nt	nt	17*	0	0
COc1ccc(C)c2sc(N(CCCN(C)C)C(=O)c3ccc4c(c3)OCCO4)nc12	1	11	3	21*	-1	5
CC(C)N(C(=O)[C@H]1C[C@H](CC(=O)NCCCn2ccnc2)C(=O)N2CCc3c([nH]c4cc(CCC(=O)N(C)C)ccc34)[C@]12C)C(C)C	nt	nt	nt	-2	nt	nt
NCCc1ccc(O)c(O)c1	-12	-2	0	42*	0	140*
